FBA Mtb inh: inhibits M. tuberculosis FBA enzyme. P9WQA3. purified M. tuberculosis FBA, fluorescence read-out. inhibition, % at 1 µM. hit rate 2.3% among 360,000. AID 588726; in the data active = inhibition above about 27%
GDH-TPI inh: inhibits GDH-TPI coupling enzymes, artifact for Mtb FBA screen; GDH-TPI coupled enzyme counterscreen, NADH absorbance; inhibition, % at 4.8 µM; hit rate 1.2% among 360,000; AID 588335; in the data active = inhibition above about 30%
RecA intein inh: blocks M. tuberculosis RecA intein splicing | P9WHJ3 | AID 2221 | inhibition, % (test concentration not listed) | cell-free RecA intein splicing, fluorescence | hit rate 0.75% among 290,000; in the data active = inhibition above about 30%
Target sequence (P9WHJ3 whole entry, looked up): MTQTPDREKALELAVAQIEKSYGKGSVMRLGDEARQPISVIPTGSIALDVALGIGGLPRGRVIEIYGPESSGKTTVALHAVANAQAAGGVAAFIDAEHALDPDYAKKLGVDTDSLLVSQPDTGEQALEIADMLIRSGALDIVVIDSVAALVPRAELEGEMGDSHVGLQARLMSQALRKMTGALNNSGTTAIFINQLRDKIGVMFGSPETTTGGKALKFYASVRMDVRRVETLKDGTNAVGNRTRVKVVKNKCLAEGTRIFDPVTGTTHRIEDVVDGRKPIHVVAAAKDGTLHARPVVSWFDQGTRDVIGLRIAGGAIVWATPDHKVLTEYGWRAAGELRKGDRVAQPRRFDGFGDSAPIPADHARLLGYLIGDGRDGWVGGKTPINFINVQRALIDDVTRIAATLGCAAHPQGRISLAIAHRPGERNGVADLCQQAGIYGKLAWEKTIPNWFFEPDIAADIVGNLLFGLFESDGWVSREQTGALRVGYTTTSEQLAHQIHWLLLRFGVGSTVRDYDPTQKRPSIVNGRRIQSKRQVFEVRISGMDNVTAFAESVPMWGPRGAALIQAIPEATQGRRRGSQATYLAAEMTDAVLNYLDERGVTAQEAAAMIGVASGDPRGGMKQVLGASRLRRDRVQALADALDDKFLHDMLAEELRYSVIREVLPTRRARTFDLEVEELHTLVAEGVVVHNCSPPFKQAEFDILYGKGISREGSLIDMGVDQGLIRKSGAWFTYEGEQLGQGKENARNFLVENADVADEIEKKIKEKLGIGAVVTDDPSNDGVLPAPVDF
BJeLR lethal: kills HRASV12-expressing BJeLR cells; BJeLR (HRASV12) viability, CellTiter-Glo ATP luminescence, 48 h; inhibition, % (concentration not given with the values); hit rate 0.17% among 300,000; in the data active = inhibition above about 50%
PrPC surface inh: inhibitors of human cell surface prion protein PrPC; TR-FRET read-out; inhibition, % at 13.8 µM; hit rate 0.43% among 370,000; AID 720596; in the data active = inhibition above about 24%
PrPC TRFRET cf: confirmation of inhibitors of cell surface human prion protein. shares compounds with PrPC surface inh. cell surface PrPC level, TR-FRET. inhibition, % at 13.8 µM. hit rate 65% among 1,500; in the data active = inhibition above about 25%
LD9 cytotox: counter-screen for PrPc inhibitors: cytotoxicity in LD9 cells. shares compounds with PrPC surface inh. luminescence viability. inhibition, % at 13.8 µM. hit rate 29% among 1,500; in the data active = inhibition above about 9.5%
Hits are given with their value; . = inactive; / = no result shown; + = active, no number. An excerpt weighted towards active compounds, which were near 4.2% of everything screened.

SMILES | FBA Mtb inh | GDH-TPI inh | RecA intein inh | BJeLR lethal | PrPC surface inh | PrPC TRFRET cf | LD9 cytotox
Cc1nc2sc(-c3ccccc3)cc2c(=O)n1-n1cccc1 | . | . | . | . | . | / | /
C=CCOc1c2ccc(C(=O)NCc3ccc(OC)cc3)cc2nn1C | . | . | . | . | . | / | /
O=C1CCC[C@H]2C[C@H](NCc3ccc(Br)cc3)CC[C@]23CCCN13 | / | / | / | / | . | / | /
O=C1CCCN1C(=O)CSc1ccc2ccccc2n1 | . | . | / | / | 41.4 | 52.2 | .
CCc1cc2ccccc2nc1SCC(=O)Nc1cc(OC)c(OC)cc1C(=O)O | . | . | . | . | 39.6 | . | .
COc1ccc(NC(=O)c2cc(-c3cc(Cl)ccc3C)n[nH]2)cc1OC | . | . | / | / | 25.0 | 28.2 | 15.2
CSc1nc(SCC(=O)NCC2CCCO2)c2c3c(sc2n1)CN(C)CC3 (stereo unspecified) | / | / | . | . | . | / | /
CCOC(=O)c1sc2ncnc(NCc3ccco3)c2c1C | . | . | . | . | 24.5 | . | 14.8
Cc1cc(SCCC(=O)O)nc2c(C)cccc12 | . | . | . | . | 70.9 | 68.6 | .
COc1ccc(Br)c(C(=O)Nc2nc3ccccc3[nH]2)c1 | . | . | . | . | . | / | /
CCOc1ccc2[nH]cc(C(=O)NCc3ccccc3)c(=O)c2c1 | . | . | . | . | 24.9 | . | .
O=C1CCC[C@H]2C[C@H](NCc3cccs3)CC[C@]23CCCN13 | / | / | / | / | . | / | /
CSc1nc(-c2cccs2)c(C#N)c(=O)[nH]1 | . | . | . | . | 59 | 87 | .
Oc1ccccc1C=NNC(=S)NC1CC2C=CC1C2 (stereo unspecified) | . | . | / | / | . | / | /
CCn1cc(Cl)c(C(=O)Nc2ccccc2C(N)=O)n1 | . | . | . | . | 54.2 | . | .
S=C(Nc1ccccc1)Nc1ccc(Br)cc1 | . | . | . | . | 25 | . | .
CN=C(Nc1cccc(Cl)c1)SC1CC(=O)N(c2ccc(OC)cc2)C1=O (stereo unspecified) | . | . | / | . | 29.5 | . | .
Cc1ccc(NS(=O)(=O)c2cc(C(=O)NCc3ccccn3)ccc2Cl)cc1C | . | . | . | . | 47 | 60 | .
Cc1cccc[n+]1C1C(c2ccc([N+](=O)[O-])cc2)C(C#N)=C(C(=C=[N-])C#N)NC1(O)C1CC1 (stereo unspecified) | . | . | . | . | 39.3 | . | .
C=CCN(CC#CC1=CCCCC1)CC1CC1 | / | / | / | / | . | / | /
Cn1c(=O)cc(OCCCC(=O)Nc2cc(-c3cn[nH]c3)ccn2)c2ccccc21 | / | / | / | / | 35.2 | 41.3 | 24.3
CCOC(=O)c1ccc(NC(=O)CSc2nnc(SCc3cccc4ccccc34)s2)cc1 | / | / | / | / | . | / | /
COc1cccc(N2CCN(CC(=O)NCc3ccccc3C)CC2)c1 | / | / | / | / | . | / | /
CCOc1ccc(N2C(=O)CC(Sc3nc(-c4cccs4)cc(C(F)(F)F)c3C#N)C2=O)cc1 (stereo unspecified) | . | . | . | . | 25 | . | .
O=C(CSc1nc2scc(-c3ccccc3)c2c(=O)[nH]1)NC1CCCCC1 | / | / | . | . | . | / | /
SMILES | FBA Mtb inh | GDH-TPI inh | RecA intein inh | BJeLR lethal | PrPC surface inh | PrPC TRFRET cf | LD9 cytotox
Brc1ccc(-c2nnc3sc(CNC4CCCC4)cn23)cc1 | . | . | . | . | 46 | 58 | .
CCc1cc2cccc(C)c2nc1SCC(=O)NNC(=O)c1ccco1 | . | . | . | . | 70.7 | 98.1 | .
CC(C)c1ccc(NC(=O)C2CCCN(S(=O)(=O)c3ccc4c(c3)C(C)(C)C(=O)N4C)C2)cc1 (stereo unspecified) | . | . | . | . | 79 | 73 | .
CN(C)c1ccc(/C=N/NC(=O)c2ccccn2)cc1 | . | . | . | . | . | / | /
COc1ccc(-c2cc(C(F)(F)F)n3nc(C(=O)O)nc3n2)cc1 | . | . | / | . | . | / | /
Cc1cc(C(=O)O)cc(S(=O)(=O)NNC(=O)c2cccs2)c1C | . | . | . | . | 42.0 | . | .
CC(Oc1ccc2c(-c3ccccc3)cc(=O)oc2c1)C(=O)NCCN1CCOCC1 (stereo unspecified) | . | . | . | . | . | / | /
c1ccc(Cn2c(SCC3CCC3)nnc2-c2cccnc2)cc1 | / | / | / | / | . | / | /
COc1ccc(-c2nnc(-c3ccc(Br)o3)o2)cc1OC | . | . | . | . | 60 | 76 | .
Cc1coc2cc3oc(=O)cc(C)c3cc12 | . | . | . | . | . | / | /
Cc1nnc2nc(N)[nH]n2c1=O | / | / | / | / | . | / | /
COc1ccc(NC(=O)c2sc(=O)n(Cc3ccc(F)c(Cl)c3)c2C)cc1OC | . | . | / | / | 29.6 | . | .
COc1ccc(NC(=O)N2CCC(c3nc4ccc(Cl)cc4[nH]3)CC2)cc1OC | / | / | / | / | . | / | /
Cc1cc(OC(=O)c2ccco2)c2c3c(c(=O)oc2c1)CCC3 | . | . | . | . | . | / | /
CCOc1ccc(NC(=O)CN(C)C(=O)c2cc(C)nc3ccccc23)cc1OCC | . | . | / | / | . | / | /
Cc1ccc(N2N=C(c3ccc(Br)cc3)CCC2=O)cc1 | . | . | . | . | . | / | /
CC(=O)N(Cc1cc(=O)[nH]c2ccccc12)c1cccc(C)c1 | . | . | . | . | 24.5 | 30.2 | .
CN(C(=O)COC(=O)c1ccccc1Nc1ccccc1)c1c(N)n(Cc2ccccc2)c(=O)[nH]c1=O | . | . | . | . | 29 | 38 | .
CC1=CN2C(=N)/C(=C/c3ccc([N+](=O)[O-])o3)C(=O)N=C2S1 | . | . | . | . | . | / | /
Cc1cc2c(nc1C)CCCN2Cc1ccccn1 | / | / | / | / | . | / | /
COC(=O)[C@@]12CCCCC3=C1N(CCC3)C(=O)[C@H]2CC(=O)N1CCN(C(=O)c2ccco2)CC1 | / | / | / | / | . | / | /
Cc1c([N+](=O)[O-])c(C/C=N/O)nn1C | . | . | . | . | 33.0 | . | .
CC(=O)c1c(C)[nH]c(C(=O)CSc2nnc(N)s2)c1C | . | . | . | . | 29.6 | 29.6 | .
O=C(CSc1cnc2ccccc2n1)NC1CCCC1 | . | . | . | . | 33 | 40 | .
CCOC(=O)c1c(NC(=O)COc2ncnc3ccccc23)sc(C(C)=O)c1C | . | . | . | . | 28.8 | 36.1 | .
SMILES | FBA Mtb inh | GDH-TPI inh | RecA intein inh | BJeLR lethal | PrPC surface inh | PrPC TRFRET cf | LD9 cytotox
COc1cccc(CNC(=O)[C@H]2CCCN2C(=O)[C@H]2CCCN2C(=O)c2ccc(C)cc2)c1 | / | / | / | / | . | / | /
O=C(OC12CCCN(C1)/C(=C/c1ccncc1)C2)c1ccc(F)cc1 (stereo unspecified) | / | / | / | / | . | / | /
Cc1ccc(S(=O)(=O)N2CCCC2c2cccc3[nH]cc(C)c23)cc1 (stereo unspecified) | / | / | / | / | . | / | /
COc1cccc(NC(=O)NC2CCCCN(Cc3ccc(C)cc3)C2=O)c1 (stereo unspecified) | / | / | / | / | 25.0 | . | .
O=c1cc(O)c2ccc(O)cc2o1 | . | . | . | . | . | / | /
COC(=O)[C@H]1C[C@@]2(n3ccc4ccccc43)c3ccccc3N[C@H]2N1 | / | / | / | / | . | / | /
